# Bioassay records (PubChem BioAssay)
# Compounds with a hit are over-represented: about 1.2% of the library has one in this group of screens.
# Yeast superoxide = caloric restriction mimetics inhibiting age-related superoxide in yeast; AID 2690; 0.18% of 330,000 active; superoxide response (% of plate mean), % at 10 µM; S. cerevisiae aged cells, superoxide DHE fluorescence; active compounds read low;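 active = superoxide response under a set limit, about three screen SD below normal, cut at about 65% in these data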;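 note: yeast aged for seven days with compound at 30 °C before DHE staining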
# LANA-H2A inh = blocks KSHV LANA binding to histone H2A/H2B; cell-free LANA-H2A/H2B peptide, fluorescence polarization; Q9QR71; AID 2629; inhibition, % (test concentration not listed); 0.6% of 320,000 active; in the data active = inhibition mostly above about 10%, no sharp cut-off; inactive = mostly below about 6.7%
# HIF activator = HIF pathway transcriptional activation | U2OS HRE-luciferase reporter, luminescence; normalized: DMSO 0%, desferrioxamine 100% | activation, % at 7.5 µM (by protocol) | 0.32% of 300,000 active | AID 1910;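 active = mean activation of at least 10% of the iron chelator positive control signal, with at least half of replicates also reaching 10%; inconclusive = mean and replicate majority disagree about reaching 10%; inactive = mean and most replicates under 10%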
# HDAC3 inhib = human HDAC3 inhibition; inhibition, % at 8.3 µM; O15379; recombinant HDAC3, fluorogenic peptide/trypsin coupled, fluorescence; AID 2718; 0.15% of 320,000 active; in the data active = inhibition above about 26%, passing the limit was not always enough; inconclusive = no clear call, values can overlap the other calls
# Target sequence (O15379 whole entry, looked up): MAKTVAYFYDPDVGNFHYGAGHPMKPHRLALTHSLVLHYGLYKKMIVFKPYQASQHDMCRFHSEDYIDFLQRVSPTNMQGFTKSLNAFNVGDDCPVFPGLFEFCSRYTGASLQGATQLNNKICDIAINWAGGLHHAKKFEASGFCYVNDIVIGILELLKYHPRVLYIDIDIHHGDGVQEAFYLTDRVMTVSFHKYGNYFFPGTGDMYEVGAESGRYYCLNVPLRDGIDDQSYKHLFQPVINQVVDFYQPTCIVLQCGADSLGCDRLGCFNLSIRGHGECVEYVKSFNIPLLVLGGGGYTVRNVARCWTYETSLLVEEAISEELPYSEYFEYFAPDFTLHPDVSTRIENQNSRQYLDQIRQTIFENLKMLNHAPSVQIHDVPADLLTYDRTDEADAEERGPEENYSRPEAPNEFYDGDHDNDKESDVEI
# Hits are given with their value; . = inactive; ? = inconclusive; / = no result given; + = active, no number.
SMILES,Yeast superoxide,LANA-H2A inh,HIF activator,HDAC3 inhib
Cc1ccc(-c2c(C#N)c(N)nc3c2CCCCC3)cc1,.,.,.,.
O=C(NNC(=O)c1cccnc1SCc1cccc([N+](=O)[O-])c1)c1ccccn1,.,.,29.9,.
COc1ccnc2c1c(=O)n(Cc1ccc(Cl)cc1Cl)c(=O)n2C,.,.,.,.
Cc1ccc(NC(=S)N(Cc2cccs2)Cc2cc3cccc(C)c3[nH]c2=O)cc1,.,.,888.6,.
COc1ccc(NC(=O)NS(=O)(=O)c2ccc(C)cc2)cn1,.,67.9,.,.
CC1CCCC(C)N1C(=O)c1cc2ncc(CCCl)cn2n1 (stereo unspecified),.,13.0,.,.
CC(=O)Nc1cccc(C(=O)OC(C)C(=O)N2CCc3ccccc32)c1 (stereo unspecified),.,.,.,.
COc1ccccc1N1C(=O)CC(Sc2nccc(C)n2)C1=O (stereo unspecified),.,.,.,.
O=C(CSc1nnc(-c2ccncc2)n1-c1ccccc1)Nc1ccc(C(=O)O)cc1,.,.,.,.
O=c1c2ccccc2nc(/C=C/c2cccc([N+](=O)[O-])c2)n1CCO,.,19,.,.
CCO[C@H]1OC(C(=O)NCc2nc3ccccc3[nH]2)=C[C@@H](C2CCCCC2)[C@@H]1CCCO,.,18.0,.,.
O=c1oc2cc(Cl)ccc2n1CSc1nc2ccccc2s1,.,.,.,.
CCOc1ccc(C2C3=C(CCCC3=O)Nc3nc(C(F)(F)F)nn32)cc1OC (stereo unspecified),.,.,.,.
COC(=O)c1ccc(/C=N/NC(=O)C2CC(=O)N(c3ccc(F)cc3)C2)cc1 (stereo unspecified),.,12.7,.,.
O=C(Oc1ccc2ccccc2c1Br)N1CCCCCC1,.,.,.,.
Nc1ccnn1Cc1ccncc1,.,.,.,.
CC(C)c1ccc(-c2c(C#N)c(N)nc3c2CCCCC3)cc1,.,.,267.9,.
CC(NC(=O)CCCCCNC(=O)N1CCn2c1nc1ccccc12)c1ccccc1 (stereo unspecified),.,.,.,.
COc1ccc(C(=O)O)cc1S(=O)(=O)NCc1ccccn1,.,.,.,.
Cc1ccc(/C=N/N2CCN(c3ccccn3)CC2)o1,.,.,.,.
Cc1cc(/C=N/n2c(COc3ccccc3)nc3ccccc3c2=O)c(O)c([N+](=O)[O-])c1,.,.,15,.
CC(C)(C)c1nn(-c2ccccc2)c2[nH]c(=O)c(C=O)cc12,.,.,.,.
O=C(CSc1cccc[n+]1[O-])Nc1ccccc1C(F)(F)F,.,.,/,.
COc1ccc(NC(C)=O)cc1S(=O)(=O)NCCc1ccccn1,.,30,/,.
Cc1occc1C(=O)N(Cc1nc(-c2ccccc2)no1)C(C)C,.,15.9,.,.
SMILES,Yeast superoxide,LANA-H2A inh,HIF activator,HDAC3 inhib
COc1ccc(NC(=O)COc2cccc(-n3cnnn3)c2)cc1,.,.,.,.
CNCCCCOc1ccc(C(C)(C)C)cc1Cl,.,.,.,.
Cc1cc(C)nc(SC2CC(=O)N(c3ccc(C)c(C)c3)C2=O)n1 (stereo unspecified),.,16.0,.,.
O=C(NCCc1c[nH]c2ccccc12)c1cnc2n(c1=O)CCS2,.,.,.,.
CCOc1cccc(-c2c(C(=O)N/N=C/c3cccnc3)nnn2-c2nonc2N)c1,.,.,.,.
CCOC(=O)CSC1=NC(=O)/C(=C/c2ccc(OC)cc2)S1,.,.,/,79.8
CC(C)Oc1ccc(S(=O)(=O)N2CCCCC2)cc1NC(=O)CC1OC(=O)c2ccccc21 (stereo unspecified),.,.,.,.
C=CCC[C@@H](Cc1ccc(F)cc1)C(=O)OC[C@@H]1CCCN1C(=O)[C@@H](CC=C)CC(=O)N[C@@H](CO)Cc1ccccc1,.,.,/,35.1
COc1cc(/C=N/O)c(Br)cc1OCC(=O)Nc1ccccc1C,.,17,.,.
Cc1cc(-c2cc(C(=O)NCc3ccccc3)on2)nc(S(C)(=O)=O)n1,.,.,.,.
CC(=O)NC(Cc1ccc(F)cc1)C(=O)NC1CCN(S(=O)(=O)c2ccccc2)CC1 (stereo unspecified),.,.,.,.
[O-]/C(=C(\C(=S)Nc1cccc2ccccc12)[n+]1ccccc1)c1cccs1,.,.,54.6,.
c1ccc(-c2cncnc2)cc1,.,.,/,.
CC1=C(C(=O)OC(C)C)C(c2cccs2)NC(=O)N1 (stereo unspecified),.,.,.,.
COc1cc(/C=C/C(=O)N2CCCC2)cc(OC)c1OC,.,9.1,.,.
O=C(O)C1=C[C@@H](c2ccc(C(F)(F)F)cc2)C[C@@H](OCc2ccc(CO)cc2)O1,.,.,.,34.0
OCCCc1nc2n(n1)C(c1cccs1)C=C(c1ccccc1)N2 (stereo unspecified),.,67.9,.,.
COc1ccc(/C=C/C(=O)NC(=S)Nc2ccccn2)cc1,.,.,.,.
O=C(Nc1ccccc1C(=O)N/N=C/c1ccco1)c1ccc(Cl)cc1,.,+,.,.
COc1ccc(C(=O)n2c(-c3ccco3)nc3ccccc32)cc1,.,.,.,43
Cc1onc(-c2c(F)cccc2Cl)c1C(=O)N1CCc2ccccc21,.,66,.,.
COCCC(=O)N1CCC(Oc2ccc(C(=O)N3CCCC(CCCO)C3)cc2)CC1 (stereo unspecified),.,18,.,.
CC12COC3(C(=O)Nc4ccc5ccccc5c4)CC1CCC32C (stereo unspecified),.,31.8,.,.
CC(=O)Nc1ccc(S(=O)(=O)NCCC(=O)OCC(=O)N2CCN(C(=O)c3ccco3)CC2)cc1,.,.,.,.
Cc1ccc(C2(C)NC(=O)N(CC(=O)NNC(=O)c3ccccc3)C2=O)cc1 (stereo unspecified),.,.,/,.
SMILES,Yeast superoxide,LANA-H2A inh,HIF activator,HDAC3 inhib
Cc1ccc(C2(C)NC(=O)N(CC(=O)NNC(=O)c3ccccc3F)C2=O)cc1 (stereo unspecified),.,21.5,/,.
CC1=Nc2ccccc2N=C(NC(=O)c2ccccc2)C1c1ccccc1 (stereo unspecified),.,.,.,34.2
O=C(Cc1c(F)cccc1Cl)N/N=C/c1cccnc1,.,.,.,.
O=C(Cn1ncc2c3ccccc3n(Cc3ccccc3F)c2c1=O)NCCN1CCOCC1,.,.,32.2,.
COc1cc(Cl)c(C)cc1NC(=O)CN(C)C1CCS(=O)(=O)C1 (stereo unspecified),.,.,/,.
CCOc1ccc(OCCCC(=O)N(CC)CC(=O)Nc2c(F)cccc2F)cc1,.,36,/,.
COc1ccc(-c2cc(C(F)(F)F)nc(SCc3cccc(C(=O)O)c3)n2)cc1,.,.,.,.
COc1ccc(S(=O)(=O)N2CCOC2CNC(=O)C(=O)NCc2ccc3c(c2)OCO3)cc1OC (stereo unspecified),.,.,219.4,.
Cc1cc(C)c(NC(=O)c2cc(C(=O)O)ccc2C(=O)O)c([N+](=O)[O-])c1,.,12.0,.,.
CCn1cc(C(=O)O)c(=O)c2cnc(N3CCN(C(=S)NC(=O)c4ccccc4)CC3)nc21,.,13.8,.,.
Cc1cc(NC(=O)c2ccc(C)c([N+](=O)[O-])c2)no1,.,.,.,.
Cc1cccc(N2CCN(c3ccc(N4C(=O)CCCC4=O)cc3[N+](=O)[O-])CC2)c1C,.,.,.,.
COc1cc(OC)cc(C(=O)Nc2cccc(C(C)=O)c2)c1,.,.,.,.
